Our source for the inhibition values is PubChem BioAssay AID778 (Sanford-Burnham Center for Chemical Genomics, 2007).

The campaign covered roughly 96,000 compounds. About 20,000 (21%) were called active.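 The calls were made as follows: active = CYP2C19 inhibition above a set limit at 5 µM in the primary screen (cut at about 50% in these data); inactive = the rest.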 Only a sample is shown.

Chain of Cytochrome P450 2C19 (Homo sapiens) (P33261 whole entry, looked up): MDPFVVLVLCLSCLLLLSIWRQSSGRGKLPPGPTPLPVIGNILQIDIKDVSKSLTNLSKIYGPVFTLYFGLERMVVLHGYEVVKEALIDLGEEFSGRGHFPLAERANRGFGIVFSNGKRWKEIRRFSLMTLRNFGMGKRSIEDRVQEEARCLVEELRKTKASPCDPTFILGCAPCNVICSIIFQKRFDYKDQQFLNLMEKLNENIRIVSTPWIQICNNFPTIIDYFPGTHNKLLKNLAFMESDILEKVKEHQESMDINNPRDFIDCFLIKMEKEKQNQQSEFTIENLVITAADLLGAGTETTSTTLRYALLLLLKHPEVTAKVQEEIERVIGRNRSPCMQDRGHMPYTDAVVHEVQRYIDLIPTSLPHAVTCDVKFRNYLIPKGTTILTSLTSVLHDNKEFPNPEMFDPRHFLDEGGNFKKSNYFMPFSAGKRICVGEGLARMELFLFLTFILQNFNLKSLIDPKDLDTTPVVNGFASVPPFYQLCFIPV

This experiment has as its target Cytochrome P450 2C19 (Homo sapiens) (UniProt P33261). As to the kind of experiment: blockers of cytochrome P450 2C19 activity – biochemical, luminescence, ADME assay, primary screen (AID 778).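 Also: plate controls were negative control wells for no effect and 2.5 mM tranylcypromine positive control for full effect.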 The following applies: CYP2C19 Supersomes, luciferin-H EGE luminescence, 30 min; at 5 µM; stronger effect = higher value.
With `CC(Oc1ccc2ccccc2c1)C(=O)NNC(=S)NC(=O)c1ccco1` (stereo unspecified), the inhibition (usually the relative decrease from the control value, in per cent) was 56.8% (active).
As for `O=C(Nc1ccc(-c2nnc(-c3ccccc3)o2)cc1)C1CCCO1` (stereo unspecified), the figure is 17.1% (inactive).
As for `CCCCCCn1c(SCC(=O)c2ccccc2)nc2c1c(=O)[nH]c(=O)n2C`, the figure is -16.1% (inactive).
For `CC(C)C[C@H](NC(=O)NCCc1ccc(Cl)cc1)C(=O)O` the value was 2.7% (inactive); for `CCOC(=O)N1CCC(O)(c2cc(C)c(C)cc2C)CC1`, 43.5% (inactive); for `O=C(c1cccs1)N1CCCC(c2nc(-c3ccc(F)cc3)no2)C1` (stereo unspecified), 64% (active).
For the compound `O=C1Nc2ccccc2C12Nc1ccccc1S2` (stereo unspecified), the inhibition is 80.5% (active).
For `Cc1ccc(S(=O)(=O)NC(=O)N2CCCC(C)(C)C2)cc1` the value was -4.4% (inactive); for `O=C(NCc1ccco1)c1ccc(Cn2c(=O)c3sccc3n(Cc3ccc(F)cc3)c2=O)cc1`, 79.8% (active); for `O=C(NCc1ccco1)C1(c2ccc(Cl)cc2)CCCC1`, 39.8% (inactive).
As for `CCOC(=O)c1sc2nc(CSCC(=O)OCc3ccc(C(=O)OC)o3)[nH]c(=O)c2c1C`, the figure is 52.7% (active); as for `Cc1cc(/C=C2/SC(=O)N(CC(=O)OC(C)C)C2=O)c(C)n1C`, 1.6% (inactive); as for `c1ccc(-c2ccnc3nc(-n4cccc4)nn23)cc1`, 1.1% (inactive).
As for `COCCn1c(SCc2nc3cc(OC)c(OC)cc3c(=O)[nH]2)nnc1-c1ccncc1`, the figure is -13.4% (inactive).
Regarding `CCOC(=O)c1cc(-c2ccc(Cl)s2)nc2c1c(C)nn2C`, the inhibition was 17.2% (inactive).
As for `CC(=O)Nc1ccc(N2CCOCC2)c(C(=O)Nc2cccc(C)c2)c1`, the inhibition is 53.3% (active).
As for `O=C(CSc1nnc(Cc2ccccc2)n1-c1ccccc1)N1CCOCC1`, the figure is 8.2% (inactive); as for `CC(C)(C)n1nnnc1C(c1cccs1)N(Cc1cccnc1)CC1CCCO1` (stereo unspecified), 31.5% (inactive).
Consider `Cc1cccc(N2CCN(C(c3ccccc3)c3nnnn3CC3CCCO3)CC2)c1C` (stereo unspecified), for which the inhibition was 12.7% (inactive).
For `CC(C)Cn1c(CN(Cc2ccccc2)Cc2ccccc2)nc2c1c(=O)n(C)c(=O)n2C` the value was 17.7% (inactive); for `CCCOn1c(-n2nc(C)cc2C)nc2ccccc2c1=O`, 47.2% (inactive); for `COc1cc(C2C3C(=O)N(c4ccccc4)C(=O)C3ON2c2ccccc2)ccc1O` (stereo unspecified), 58.5% (active).
For `Cn1c(C(=O)NCCCN2CCN(c3cccc(Cl)c3)CC2)cc2c(=O)n(C)c3ccccc3c21` the value was 18% (inactive); for `CC(C)C1N=C2c3ccccc3N=C(SCC(=O)c3ccc(O)c(O)c3)N2C1=O` (stereo unspecified), 16.6% (inactive).
For `COc1cc(OC)cc(C(=O)NCCSCc2ccco2)c1` the value was 35% (inactive); for `O=C(O)CN1C(=O)CC(Cc2ccccc2)C1=O` (stereo unspecified), -1% (inactive); for `COc1ccccc1CNC(=O)CCCNS(=O)(=O)c1cccc2nsnc12`, 7.7% (inactive).
Consider `C=CCn1c(SCn2nnc3ccccc3c2=O)nnc1-c1ccc(Cl)cc1`, for which the inhibition is 87.2% (active).
For `O=C(CCCN1C(=O)CSc2ncccc21)N1CCN(c2cccc(C(F)(F)F)c2)CC1` the value was 34% (inactive); for `CCOC(=O)CSc1nncc2ccc(OC)c(OC)c12`, 11.3% (inactive); for `CCc1ccc2oc(=O)cc(CN3CCCCC3C)c2c1` (stereo unspecified), 92.7% (active).
For `Cc1cc(C(=O)Nc2c(C)nn(Cc3ccccc3)c2C)on1` the value was 11.7% (inactive); for `CC(C)OCCCNc1ncnc2c1[nH]c1ccc(F)cc12`, 31.8% (inactive); for `CC(=O)c1ccc2c(ccc3ccccc32)c1`, 35% (inactive).
For `CCSc1nnc(NC(=O)c2ccc(C)cc2)s1` the value was 25.5% (inactive); for `CCOC(=O)N1CCN(C(=O)c2cn(C)c3ccc(S(=O)(=O)N4CCCC4)cc3c2=O)CC1`, -12.6% (inactive).
Regarding `CC(=NC1CCN(Cc2ccccc2)CC1)c1c(O)[nH]c(=O)[nH]c1=O`, the inhibition was -7.4% (inactive).
For `CCc1ccccc1NC(=O)/C(=C/c1ccccc1)c1ccccc1` the value was 28.8% (inactive); for `CC(C)=C(NC(=O)c1ccco1)C(=O)NCCc1nc2ccccc2[nH]1`, -12.2% (inactive).
As for `Cc1cc(NC(=O)CCC2COc3ccccc3O2)no1` (stereo unspecified), the figure is 23.1% (inactive); as for `COc1cc(C(=O)NC(=S)NCc2ccco2)cc(OC)c1OC`, 28.5% (inactive); as for `CC1CCc2c(sc3nc4n(c(=O)c23)CCS4)C1` (stereo unspecified), -6.7% (inactive).
For `COCCn1c(C)cc(C2=NNC(=Nc3ccc(F)cc3)SC2)c1C` the value was 20.2% (inactive); for `C=CCn1c2ccccc2c2nnc(SC(CC)C(=O)Nc3nc(C)c(C(=O)OCC)s3)nc21` (stereo unspecified), 48.6% (inactive).
As for `CC(C)C(c1nnnn1Cc1ccccc1)N1CCC(C(N)=O)CC1` (stereo unspecified), the inhibition was 10% (inactive).
For `CC(C)NC(=O)CCCn1c(=S)[nH]c2cc3c(cc2c1=O)OCO3` the value was -9.6% (inactive).
As for `COn1c(=O)c(=O)n(OC)c2ccccc21`, the figure is -6.8% (inactive); as for `COc1ccc(O)c(C(=O)c2cnc3onc(C(C)C)c3c2)c1`, 100% (active); as for `COc1ccc(N/N=C2/CCCCC2=O)cc1`, 3.1% (inactive).
As for `O=C(CNC(=O)Cc1ccccc1)NCC(=O)OCC(=O)c1ccccc1Cl`, the figure is 1.6% (inactive).
Regarding `O=C(c1cc2c(s1)CCC2)N1CCN(c2ccccc2)CC1`, the inhibition was 48.8% (inactive).
On to `COc1ccc(C)cc1-n1nnnc1SCC(=O)c1cc(C)n(Cc2ccco2)c1C`, for which the inhibition was 98.7% (active).
For `NS(=O)(=O)c1ccc(Nc2nc(-c3ccccc3)cs2)cc1` the value was 28.5% (inactive); for `Cc1ccc(NC(=O)CS(=O)CC(=O)N(c2ccccc2)C(C)C(=O)NC2CCCC2)cc1` (stereo unspecified), 9.7% (inactive); for `COC(=O)c1ccc(NC(=O)Nc2ccc(C)cc2)cc1`, 2.9% (inactive).
`O=C(CSc1nnnn1C1CCCC1)Nc1ccc2c(c1)OCCO2`: the inhibition is 68.5% (active).
For `N#CC1=C(N)Oc2cc(O)ccc2C1C1CCCCC1` (stereo unspecified) the value was 35.8% (inactive); for `CCOC(=O)N1CCN(c2c(NCCCN3CCCC(C)C3)c(=O)c2=O)CC1` (stereo unspecified), 4.3% (inactive).
For `CC(C)Cc1cc(C(=O)Nc2cc(Br)ccc2O)no1` the value was -2.9% (inactive).
As for `O=C(CN1CCN(c2ccccc2F)CC1)c1ccc2c(c1)OCO2`, the figure is 67.3% (active); as for `CCNC(=O)CN(c1ccc(C)cc1)S(=O)(=O)c1ccc(SC)cc1`, 75.6% (active); as for `CCc1nnc(NC(=O)CSc2nc3c(c(=O)n2-c2ccccc2OC)SCC3)s1`, 11.4% (inactive).
As to `O=C(COc1ccc(Br)cc1F)NC1CCN(Cc2ccccc2)CC1`, the inhibition is 22.6% (inactive).
As for `O=C1CCCC2=C1C(c1cccs1)n1nc(SCc3ccccc3)nc1N2` (stereo unspecified), the figure is -10.3% (inactive).
Consider `O=C(O)C1CCN(S(=O)(=O)N2CCOCC2)CC1`, for which the inhibition was -3% (inactive).
For `Fc1ccccc1C(c1nnnn1Cc1ccc2c(c1)OCO2)N1CCN(Cc2ccccc2)CC1` (stereo unspecified) the value was 62.9% (active); for `O=C(CC1OC(=O)c2ccccc21)NC1CCCCC1` (stereo unspecified), -5.7% (inactive); for `O=C(O)CCC(=O)N(Cc1ccco1)c1nc(-c2ccccc2)cs1`, 2.5% (inactive).
Turning to `Cc1ccc(C(=O)N2CCCC2)c(F)c1F`, the inhibition is 9.6% (inactive).
For `COc1ccc(CCNC(=O)CCn2c(=O)oc3ccccc32)cc1OC` the value was 1.4% (inactive).
For `CCC(C)Sc1nc(C)nc2c1c(=O)n(C)c(=O)n2C` (stereo unspecified) the value was 32.5% (inactive).
For the compound `O=C(COc1cccc(-n2cnnn2)c1)NCCC1=CCCCC1`, the inhibition was 89.3% (active).
In the case of `COC(=O)C1=C(C)N(C)C(C)=C(C(=O)OC)C1c1cccc(Br)c1`, the inhibition was 79.2% (active).
For `Clc1ccc(Nc2nc(-c3cccs3)cs2)nc1` the value was 0.8% (inactive).
In the case of `CN(C)/C=C/C(=O)c1ccccc1F`, the inhibition was -7% (inactive).
As for `CCn1c(SC)nc(O)c(C(c2ccc(OC)c(O)c2)c2c(O)nc(SC)n(CC)c2=O)c1=O`, the figure is -2.9% (inactive).
As for `Cc1nn(-c2ccccc2)c(Cl)c1C(=O)Nc1ccccc1`, the figure is 39.2% (inactive).
For `Cc1noc(C)c1COC(=O)c1cc2ccccc2cc1O` the value was 89.3% (active); for `Cc1ccc(S(=O)(=O)N2CC(=O)Nc3ccccc32)cc1C`, 60.4% (active); for `COc1cccc(CN2C(=O)CCC2(C)C(=O)NC2CCCCCC2)c1` (stereo unspecified), 8.6% (inactive).
Regarding `CCOC(=O)c1nc(Nc2ccc(C(=O)OC)cc2)c2ccccc2n1`, the inhibition is 49.1% (inactive).
As for `COC(=O)/C(=C\Nc1ccccc1)NC(=O)c1ccc(Cl)cc1Cl`, the figure is 49% (inactive); as for `Nc1ncc(-c2cc3ccccc3oc2=O)s1`, 51.3% (active); as for `Cc1cccc(NC(=O)CSc2nnc(-c3ccco3)o2)c1`, -7.9% (inactive).
For `CCOC(=O)c1cc2ccccc2nc1C`, the inhibition is 12.8% (inactive).
For `CCc1nnc(NC(=O)CCC(=O)NCc2ccccc2OC)s1` the value was -8% (inactive); for `CC(=O)Nc1ccc(S(=O)(=O)N2CCN(C3CCCCCCC3)CC2)cc1`, 25.7% (inactive).
For `Cc1ccsc1CNn1cnnc1SCc1ccccc1F` the value was 83.4% (active); for `COC(=O)[C@H](C)NC(=O)Nc1ccc(OC(F)(F)F)cc1`, 9.5% (inactive); for `CCOc1ccc2nc(NC(=O)CSc3nc4c(c(=O)n(C)c(=O)n4C)n3CC)sc2c1`, 32.4% (inactive).
On to `Cc1cc(C)c2nc(NC(=O)c3ccc4c(c3)OCO4)sc2c1`, for which the inhibition was -1.4% (inactive).
`CCS(=O)(=O)N1CCN(C(=O)c2cccs2)CC1`: the inhibition is 56.5% (active).
For `CC1(C)CC(=O)C=C(NCCCNC2CCCCC2)C1` the value was 9.8% (inactive).
As for `CCOc1ccc(S(=O)(=O)NCCSc2ccccc2)cc1`, the figure is 98.7% (active).
For `CCn1c(=O)cc(O)c2ccccc21` the value was -18.1% (inactive); for `CCC(c1nnnn1Cc1ccccc1)N(Cc1cc2cc(OC)ccc2[nH]c1=O)CC1CCCO1` (stereo unspecified), 44.9% (inactive); for `O=C(O)CCC(=O)Nc1ccc(N2CCOCC2)cc1`, -9% (inactive).
As to `CC(C)C(=O)OCC(=O)Nc1ccc2c(c1)CCC2`, the inhibition is 16.8% (inactive).
As for `COc1ccc(C2CC(c3ccc(Cl)cc3Cl)Nc3nc(N)nn32)cc1OC` (stereo unspecified), the figure is -12.5% (inactive); as for `O=C1CCC(Cc2ccccc2)N1` (stereo unspecified), 8.7% (inactive); as for `O=C(N/N=C\c1cccc(Br)c1)c1ccccc1-n1cccc1`, 73.3% (active).
